Data on 68 compounds can be found in PubChem BioAssay AID463173 (ICCB-Longwood Screening Facility, Harvard Medical School, 2010).

About 4,300 (8.3%) of roughly 52,000 compounds were called active. The sample holds actives, similar compounds and a random draw of the others, so the mix is not that of the screen. Values without a mark were called inactive. Cut-off read from the data, not from the text of the source: active = survival mostly below about 52% (no sharp cut-off); inactive = mostly above about 56%.

For the experiment, the system named is DeltatarO mutant. In words: S. aureus survival, RN4220 and DeltatarO strains – OD600, teichoic acid synthesis inhibitors, primary screen (AID 463173). The settings on record: S. aureus RN4220 wild type/DeltatarO growth, OD600, 18 h, stronger effect = lower value, screened at 18.75 µg/mL (by protocol).
Turning to `CCOC(=O)CSc1nc(-c2ccc(OCC)cc2)cc(C(F)(F)F)c1C#N`, the survival is 67%.

Take `COc1ccc(CNC(=O)CCc2cn(C)c3ccccc23)cc1`: the survival was 57%.

Regarding `Cc1nc2nc(NC(=O)C(C)(C)C)[nH]n2c(=O)c1Cc1ccccc1`, the survival was 112%.

With `CC(=O)Nc1ccc(NC(=O)c2cc(CN3CCCC3)on2)cc1`, the survival is 96%.

As to `COc1cn(CC(=O)Nc2c(C)cc(C)cc2C)c(CN2CCCCC2)cc1=O`, the survival was 98%.

Regarding `CN(Cc1ccccc1)c1nc2c(S(=O)(=O)c3cccc(Cl)c3)nnn2c2ccsc12`, the survival is 36% (active).

For the compound `CCCCOC(=O)c1ccc(NC(=O)Cn2nnc3sc4c(c3c2=O)CCCC4)cc1`, the survival was 67%.

On to `CCc1ccc(N(CC)C(=O)Cn2nc(Cc3cccnc3)c3ccccc3c2=O)cc1`, for which the survival is 81%.

Take `Cc1ccc(C(=O)CSc2nc(-c3ccccc3)nc3c2CCCC3)cc1`: the survival is 36% (active).

Regarding `CC(C)c1ccc(NC(=O)c2cc(S(=O)(=O)NC3CCCCC3)ccc2F)cc1`, the survival is 102%.

In the case of `COc1ccc(CCNC(=O)c2cc3c(s2)-c2ccccc2OC3)cc1OC`, the survival is 49%.

Turning to `Cc1cc(C)cc(NC(=O)CSc2nnc(CNC(=O)c3c(F)cccc3Cl)o2)c1`, the survival is 132%.

For `COc1ccc(NC(=O)c2sc3nc4n(c(=O)c3c2C)CCC4)cc1Cl`, the survival was 108%.

Turning to `Cc1c(C(=O)NCCc2ccccc2)cccc1-n1cnc2cccnc21`, the survival is 75%.

For `CC(C)(C)c1ccc(C(=O)N2CCC(c3noc(-c4ccc(S(=O)(=O)N5CCCC5)cc4)n3)CC2)cc1`, the survival is 89%.

With `Cc1c(C)n(Cc2ccccc2)c2ccc(C(=O)N3CCN(c4ccccc4)CC3)cc12`, the survival is 99%.

Turning to `COc1ccc(OC)c2sc(N3CCN(C(=O)C4CC4)CC3)nc12`, the survival is -5% (active).

For `COc1ccccc1-c1cc(C(F)(F)F)nc(S(=O)(=O)CCCC(=O)Nc2ccc(F)c(Cl)c2)n1`, the survival was 87%.

`Cc1cc2nc(-c3ccc(OCc4ccc(F)cc4)cc3)cc(C(F)(F)F)n2n1`: the survival was 34% (active).

With `O=c1c(=O)n(Cc2c(F)cccc2Cl)ccn1Cc1ccccc1`, the survival was 82%.

With `O=C(Nc1ccc2c(c1)oc1ccccc12)c1cccs1`, the survival was 69%.

Turning to `CCN(c1ccccc1)S(=O)(=O)c1nnc(NC(=O)COc2ccc(OC)cc2)s1`, the survival is 55%.

Take `O=C(COc1ccc2oc3c(c2c1)CCCC3)Nc1ccc(Br)cc1`: the survival is 89%.

As to `COc1cccc(N2CCN(Cc3cc(=O)oc4cc(C)ccc34)CC2)c1`, the survival is 70%.

For the compound `O=C(COc1ccc(S(=O)(=O)NC2CCCCC2)cc1)Nc1ccc(C(F)(F)F)cc1`, the survival is 64%.

Take `Cc1cccc(NC(=O)c2cc3c(C)nn(-c4ccccc4)c3s2)c1`: the survival is 6% (active).

`O=C(Cn1cnc2c(nc3n2CCCCC3)c1=O)Nc1cccc(C(F)(F)F)c1`: the survival was 83%.

On to `Cn1c(SCC(=O)O)nc2ccccc21`, for which the survival is 109%.

On to `Cc1ccc(CNC(=O)c2ccc3c(c2)CCN3S(=O)(=O)c2ccc(Br)cc2)cc1`, for which the survival is 80%.

With `O=C(O)c1ccccc1C(=O)Nc1cccnc1`, the survival was 89%.

On to `CCN1CCN(CCCNC(=O)c2ccc3c(c2)sc2nc(-c4ccc(C)cc4)cn23)CC1`, for which the survival was 26% (active).

For the compound `COc1ccc(CNC(=O)CCS(=O)(=O)c2ccc3c(c2)oc(=O)n3C)cc1`, the survival was 75%.

`Cc1ccc(COc2ccc(-c3cc(C(F)(F)F)n4nc(C)cc4n3)cc2)cc1`: the survival is 137%.

`CC(C)C(=O)OCc1cc(=O)n2nc(C3CC3)sc2n1`: the survival is 86%.

`CCCCOc1ccc(Cn2c(=O)sc3ccccc32)cc1`: the survival is -1% (active).

With `Cc1nc(N2CCCC2)ncc1C(=O)Nc1ccc(F)cc1F`, the survival was 90%.

With `COC(=O)c1nnn(CC(=O)Nc2c(C)cccc2C)c1N`, the survival is 87%.

On to `CC(=O)c1cc(-c2ccc(F)cc2)n(CCC(=O)NCc2ccc(C)cc2)c1C`, for which the survival is 73%.

In the case of `COc1ccc(CNc2nc(-c3ccc(OC)cc3)cc(C(F)(F)F)n2)cc1`, the survival is -2% (active).

As to `CCc1cc(C(=O)Nc2sc(C)c(CC)c2C#N)no1`, the survival was 35% (active).

Consider `O=C(COCc1cc(-c2ccco2)on1)Nc1cc(Cl)ccc1O`, for which the survival is 0% (active).

On to `Cc1nnc(SCC(=O)Nc2ccc(N(C)C)cc2)[nH]c1=O`, for which the survival was 77%.

On to `O=C(C1CCCCC1)N1CCN(c2ncnc3c2cnn3-c2ccccc2)CC1`, for which the survival was 101%.

`CC1CCCCN1c1c(S(=O)(=O)c2ccc(Cl)cc2)cnc2ccccc12` (stereo not drawn): the survival was 102%.

With `COc1ccc(C(=O)NCC(c2ccc(N(C)C)cc2)N2CCc3ccccc32)cc1` (stereo not drawn), the survival is 118%.

On to `COc1ccccc1CNC(=O)c1cc2c(s1)-c1ccccc1OC2`, for which the survival is 61%.

On to `CC(C)c1ccc(S(=O)(=O)Nc2ccc(O)c(Sc3nc4ccccc4s3)c2)cc1`, for which the survival was 1% (active).

Turning to `COc1ccc(CCNC(=O)c2cccc(Nc3nc4ccccc4nc3-n3nc(C)cc3C)c2)cc1OC`, the survival was 91%.

Turning to `Cc1cn2c(=O)cc(COC(=O)COc3ccccc3C)nc2s1`, the survival is 76%.

For the compound `COc1ccc(C)cc1NC(=O)CSc1nc2ccccc2nc1N1CCOCC1`, the survival was 73%.

In the case of `Cc1ccc(OCC(=O)Nc2cccc3ccc(C)nc23)c(C)c1`, the survival was 62%.

For `CC(C)CSc1oc(-c2ccco2)nc1S(=O)(=O)c1ccc(Br)cc1`, the survival is 33% (active).

As for `CCc1ccc(CNC(=O)CCn2nc(C)c3c(C)n(-c4ccccc4)nc3c2=O)cc1`, the survival is 55%.

With `CC(C)Sc1ncc(Cl)c(C(=O)Nc2ccc(S(=O)(=O)Nc3ncccn3)cc2)n1`, the survival was 50%.

With `Cc1ccc(Cn2ccnc2SCC(=O)Nc2nnc(C)s2)cc1`, the survival is 55%.

Consider `COc1ccc(C(=O)OCc2cc(=O)n3nc(C4CC4)sc3n2)cc1OC`, for which the survival was 91%.

On to `Cc1ccc(Cl)cc1NC(=O)CCCn1c(=O)c2cccn2c2cccnc21`, for which the survival was 100%.

In the case of `CCOc1ccc(Nc2c(S(=O)(=O)c3ccc(Cl)cc3)cnc3ccc(OCC)cc23)cc1`, the survival is 66%.

On to `CCOC(=O)CSc1nnc(-c2ccc(OC)cc2)o1`, for which the survival is 66%.

Regarding `CN(C)c1ccc(CNC(=O)CCCN2C(=O)CCn3nc(-c4cccn4C)cc32)cc1`, the survival is 73%.

As to `CCC(=O)N1CCc2cc(Br)cc(S(=O)(=O)N3CCN(c4ccccc4)CC3)c21`, the survival is 73%.

`O=C1CN(C(=O)Cc2ccc(F)cc2)C(c2ccccc2)c2cc(Cl)ccc2N1` (stereo not drawn): the survival was 127%.

Regarding `O=S(=O)(Nc1ccc(-c2nc3ccccc3o2)cc1)c1ccccc1`, the survival is 24% (active).

For the compound `COc1cc(OC)c(-c2cc(C(=O)NCc3ccc(F)cc3)c3c(-c4ccccc4)[nH]nc3n2)cc1OC`, the survival was 98%.

Take `CCOC(=O)c1c(S(=O)(=O)N2CCCC(C(=O)Nc3cc(C)ccn3)C2)c(C)n(C)c1C` (stereo not drawn): the survival is 83%.

Regarding `Cc1ccc(CCNC(=O)Cn2nc(C)c3c(C)n(-c4ccc(C)cc4)nc3c2=O)cc1`, the survival is 79%.

Consider `CCCC(O)=NS(=O)(=O)c1ccc(N=NN(C)C)cc1`, for which the survival is 94%.

In the case of `O=C(O)Cn1nc(N2CCN(c3ccc(F)cc3)CC2)ccc1=O`, the survival was 84%.
